# High-throughput results from PubChem BioAssay.
# Marburg entry inh: blocks Marburg virus binding to or entry into cells; Marburg virus pseudotyped entry inhibition, cell reporter; Potency, µM (doses to about 37.8 µM), for the others: at the highest dose activity change, negative = inhibition, hits mostly inhibitors; 1.8% of 300,000 active; calls by dose curve; tested in HEK293 cells; note: potency is the fitted concentration of half-maximal effect; % is set by controls: 0 for no effect and ±100 for the full control effect
# SARS PLP yeast: blocks SARS-CoV papain-like protease in a yeast assay | S. cerevisiae expressing SARS-CoV PLpro, growth rescue | Potency, µM (highest dose often 32.9 µM), inactives show top-dose activity, positive = growth rescue, usual class: activators | 0.19% of 330,000 active | AID 485353; calls by dose curve; note: potency is the fitted concentration of half-maximal effect; 0% is about no effect; nearly all actives have a fitted effect of over 55% in size
# FMDV inh: foot and mouth disease virus antiviral activity; FMDV antiviral cell-based qHTS; Potency, µM (doses to about 57.9 µM), for inactives: at the highest dose activity change, negative = inhibition, usual class: inhibitors; 1.2% of 410,000 active; AID 1159524; calls by dose curve; tested in HEK293T cells; note: read-out not given here; potency is the fitted concentration of half-maximal effect; % is set by controls: 0 for no effect and ±100 for the full control effect; nearly all actives have a fitted effect of over 45% in size
# HCMV inh: inhibitors of human cytomegalovirus | AID 1259415 | 4.5% of 410,000 active | activity change, negative = inhibition, % at 57.5 µM | HFF cells, HCMV-luciferase reporter, 72 h; stronger effect = lower value; in the data active = activity change below about -60%; inconclusive = no clear call, values can overlap the other calls; inactive = above about -39%; note: % is set by controls: 0 for no effect and ±100 for the full control effect
#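 Steps: HFFs plated, 16 h 37C; compounds added; HCMV-luciferase added to MOI 1 PFU/cell; 72 h 37C; OneGlo reagent, 5 min room temperature; luminescence read, normalized to controls.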
# LASV entry inh: inhibitors of Lassa virus binding or cell entry; Potency, µM (top dose mostly 37.9 µM), inactives show at the top dose activity change, negative = inhibition, hits mostly inhibitors; 1.2% of 300,000 active; Lassa virus pseudotype entry inhibition, cell reporter; calls by dose curve; tested in HEK293 cells; note: potency is the fitted concentration of half-maximal effect; % is set by controls: 0 for no effect and ±100 for the full control effect; nearly all actives have a fitted effect of over 50% in size
# HCV inh: inhibitors of hepatitis C virus infection; Huh7.5.1 HCVcc-Cre infection, luciferase reporter, 44 h; 3.4% of 340,000 active; Potency, µM (titrated, usually from 41.8 µM), for the others: at the highest dose activity change, negative = inhibition, usual class: inhibitors; active = well fitted inhibition curve with a large enough effect; inconclusive = small, poorly fitted or top-dose-only effect, or another doubt; inactive = no such curve, though single readings can be large or run the other way; note: potency is the fitted concentration of half-maximal effect; % is set by controls: 0 for no effect and ±100 for the full control effect
#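 Cells (1,000/well) were plated 4 h before compound, then infected with HCVcc-Cre virus (~0.5 moi). After 44 h further culture, infection was read as luciferase luminescence following a 15 min substrate incubation at room temperature.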
# * hit, by the source's call; ? = inconclusive; . = no result given; + = active, no number; ! = not active in a repeat; [ ] = remark or other dose. Shown are actives, neighbours in structure and some others; about 8% of the full set was active somewhere.
SMILES,Marburg entry inh,SARS PLP yeast,FMDV inh,HCMV inh,LASV entry inh,HCV inh
CN(C)CCCC1Sc2ccccc2Sc2ccccc21 (stereo not drawn),?,.,?,-7.8,?,15.8µM*
Cc1cc(O)c2c(c1)C(=O)C13C(=C2O)C(=O)[C@H]2[C@@H](O)[C@@H]1[C@H]1[C@H](O)[C@@H]3C(=O)C3=C(O)c4c(O)cc(C)cc4C(=O)C312 (stereo partly drawn),.,1.7%,-2.8%,.,.,10µM*
O=c1c2ccccc2nc2n1CCS2(=O)=O,23.4%[46.1 µM],0.2%,31.6µM*,13.6,?,11.7%
COC(=O)c1ccc(C2c3c(oc4ccc(C)cc4c3=O)C(=O)N2Cc2ccc3c(c2)OCO3)cc1 (stereo not drawn),-2.9%[46.1 µM],.,9.0%,-109.5*,11.9%[46.1 µM],.
CCc1nc(SCc2cccnc2)c2c(=O)n(C)c(=O)n(C)c2n1,.,6.2%,?,?,.,-9.8%
CCC(NC(=O)Nc1ccc(OC)c(OC)c1)c1c(-n2cccc2)sc2c1CCN(C)C2 (stereo not drawn),.,.,-2.0%,-35.1,8.5%[46.1 µM],.
CCN(CC)CCOC(=O)c1cc(Cl)c(N)cc1OC,12.6µM*!,.,-9.3%,-21.5,?,4.47µM*
Cc1ccc(NC(=O)CCNC(=O)c2ccc([N+](=O)[O-])cc2)cc1S(=O)(=O)N(C)C,10µM*,-2.0%,28.2µM*,?,?,?
O=C(C1CCN(c2nc3ccc(Br)cc3s2)CC1)N1CCC2(CC1)OCCO2,?,5.6%,-27.5%,-32.9,-12.8%,3.16µM*
O=C(c1sc2cccc(F)c2c1Cl)N1CCN(c2ncccn2)CC1,8.4%,?,-3.4%,?,-3.7%,9.0%
O=C(NCc1ccco1)C1=COC2=NC(=O)N(Cc3ccccc3)CCN12,.,.,.,-8.3,.,.
COc1ccc(C(=O)Nc2cccc(-c3nc4cccnc4s3)c2C)c(OC)c1,.,.,-28.0%,-6.8,11.6%[46.1 µM],.
CCOC(=O)N(C)c1c(CC)nc2c(OCc3ccc(Cl)cc3)cccn12,.,.,-15.7%,-88.6*,.,.
Cc1cc(/C=C2/C(=O)NN(c3ccccc3)C2=O)c(C)n1-c1ccc(O)cc1,7.08µM*,-23.9%,17.8µM*,-86.1*,?,?
COc1ccccc1Cn1c(C(C)C)nc2ccccc21,.,-0.3%,-18.3%,1.2,.,-8.9%
O=S(=O)(c1ccc(S(=O)(=O)N2CCN(C3CCCCC3)CC2)cc1)N1CCCCCC1,-1.5%,2.9%,-5.9%,8.3,18.2%,17.6%
COc1cccc(NC(=O)CSc2cccc[n+]2[O-])c1,.,-1.6%,16.9%,0.0,.,7.0%
Cc1ccc(S(=O)(=O)N2CCCC(C(=O)NCCc3ccc(Cl)cc3)C2)cc1 (stereo not drawn),.,.,-15.8%,-18.9,.,.
CC(=NNc1nc2ccccc2s1)c1ncccn1,?,.,-15.8%,-97.3*,1µM*,?
COc1cc(OC)c(OC)cc1CN1CCc2nc(N3CCN(c4ncccn4)CC3)ncc2C1,.,.,?,-71.2*,-8.3%[46.1 µM],.
Clc1ncnc2scc(-c3ccccc3)c12,-18.0%,-6.4%,.,12.9,-2.8%,3.4%
Cc1n[nH]c(C)c1S(=O)(=O)N1CCCC(C(=O)Nc2nccs2)C1 (stereo not drawn),?,-3.5%,0.3%,-97.7*,-0.6%,-11.7%
Cc1ccc(NC(=O)CN(Cc2ccco2)Cc2ccccc2O)cc1C,?,-10.6%,5.9%,-64.1*,?,?
CN1CCC(N(C)S(=O)(=O)c2ccc(NC(=O)COc3ccc(Br)cc3Cl)cc2)CC1,8.91µM*,3.9%,-4.4%,-20.9,6.31µM*,10µM*
CCCc1nc2oc3c(NCC4CCCO4)ncnc3c2c2c1COC(C)(C)C2 (stereo not drawn),-24.0%,-1.4%,-22.4%,-12.6,9.9%,?
SMILES,Marburg entry inh,SARS PLP yeast,FMDV inh,HCMV inh,LASV entry inh,HCV inh
Cc1ccc2cc(C(c3nnnn3Cc3ccccc3)N3CCN(c4ccccc4)CC3)c(=O)[nH]c2c1 (stereo not drawn),20.6µM*,-0.8%,-14.0%,-33.4,-18.5%,?
Cc1ccc2oc(=O)c3cnn(CC(=O)Nc4ccccc4N4CCN(C)CC4)c3c2c1,2.9%,13.1%,-20.5%,?,.,14.1µM*
CCCS(=O)(=O)Nc1ccc(Nc2c3ccccc3nc3ccccc23)c(OC)c1,?,.,-13.5%,-76.1*,0.708µM*,?
CCCCn1c(N)c(N(CC)C(=O)c2cccs2)c(=O)[nH]c1=O,11.8%,2.2%,-1.7%,-60.5*,4.9%,-1.8%
COc1ccc(CCNCC(=O)Nc2ccc(C)c(S(=O)(=O)N(C)C)c2)cc1,1.0%[46.1 µM],-1.8%,-16.4%,-23.3,?,?
COc1cccc(-c2ccc3ncnc(NCc4cnc(C)cn4)c3c2)c1,.,.,-23.0%,.,.,.
O=C(CN1C(=O)C2CCCCN2c2ccc(C(=O)N3CCCC3)cc21)NCc1cccc(F)c1 (stereo not drawn),.,.,23.3%,-7.0,6.6%[46.1 µM],.
Cc1cccc(/C=N/NC(=O)Cc2ccc(Cl)cc2)c1O,.,7.8%,14.8%,-89.3*,.,12.6µM*
COc1cccc(C(c2c(NC(=O)c3ccccc3)sc(C)c2C)N2CCN(C)CC2)c1 (stereo not drawn),20µM*,4.4%,-23.5%,-35.8,?,3.6%
CC(=O)c1ccc(NC(=O)/C=C/c2ccc(C)o2)cc1,?,.,29.3%,38.2,10.4%[46.1 µM],.
COc1cc(Cl)ccc1NC(=S)N(CCN1CCOCC1)C1CCN(C(C)=O)CC1,.,-1.0%,-1.3%,-100.9*,.,10.9%
COc1cc(NC(=O)c2cccc(Cl)c2)c(OC)cc1NC(=O)CN1CCOCC1,?,-3.9%,-3.6%,-72.0*,?,?
O=C(NNC(=O)c1cccc(S(=O)(=O)N2CCc3ccccc32)c1)c1ccccc1,?,3.2%,0.0%,?,?,5.01µM*
Cc1ccc(NC(=O)CCc2ccc(S(=O)(=O)NC3CCCCC3)cc2)cc1,?,2.7%,4.2%,-17.4,-13.4%,?
CCOC(=O)c1sc(NC(=O)CNCc2ccccn2)c(C(=O)OCC)c1C,?,-0.8%,?,-11.5,?,4.4%
Cc1ccccc1OCC(O)Cn1c(=N)n(CCN2CCOCC2)c2ccccc21 (stereo not drawn),?,4.4%,?,?,-28.0%,?
CCOc1ccc(C(=O)Nc2ccc(N3CCN(C(C)=O)CC3)cc2)cc1[N+](=O)[O-],.,-3.4%,-25.3%,-33.3,.,-17.5%
CC1CC2CCCC(O)=C2C(=O)O1 (stereo not drawn),.,.,-27.3%,-60.6*,.,11.3%
O=C(CCc1ccc(S(=O)(=O)NC2CCCCC2)cc1)Nc1ccccc1,-8.3%,0.6%,14.6%,-68.9*,5.5%,6.7%
CCn1c2ccccc2c2cc(NC(=O)CN3CCCC3)ccc21,?,-10.2%,-5.8%,-18.2,-30.2%[46.1 µM],?
COc1ccc2[nH]cc(CCNc3nc(-c4ccccc4OC)nc4ccccc34)c2c1,.,.,-20.2%,.,.,.
O=S(=O)(Nc1cccc(F)c1)c1ccc2[nH]c3c(c2c1)CCCCC3,.,.,29.5%,22.5,-14.5%[46.1 µM],.
